Assay outcomes deposited in PubChem BioAssay by National Center for Advancing Translational Sciences (NCATS).
Hits are enriched below; roughly 12% of the tested compounds scored in any of these assays.
Cycloheximide cs = affects cycloheximide protein synthesis inhibition readout, counter-screen. cell reporter, cycloheximide protein synthesis inhibition counterscreen. max response, %. 300,000 tested, 12% active. AID 2314; in the data active means max response mostly above about 13%, no sharp cut-off; inactive means mostly below about 14%; further: read at 38.3 µM for the half of the compounds with a filed dose
NS1 function inh = influenza NS1 inhibition | AID 2326 | Potency, µM (top dose mostly 46.1 µM) | 270,000 tested, 0.4% active; further: actives are rising curves; nearly all actives have a fitted effect of over 50% in size
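Compounds were scored for reversing the slow growth caused by influenza A NS1 in S. cerevisiae, measured by optical density at 600 nm. Assay medium contained 2% galactose at pH 6.0; NS1-free yeast of the same strain were the positive control.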
SARS PLpro yeast = SARS-CoV PLP inhibition in yeast | Potency, µM (highest dose often 32.9 µM), usual class: activators | 330,000 tested, 0.19% active | S. cerevisiae expressing SARS-CoV PLpro, growth rescue; further: nearly all actives have a fitted effect of over 55% in size
Shiga toxin inh = Shiga toxin inhibition; AID 2315; 290,000 tested, 9.2% active; Vero cells, Shiga toxin protein synthesis inhibition reporter; inhibition, % at 38.7 µM; in the data active means inhibition mostly above about 28%, no sharp cut-off; inactive means mostly below about 43%
Each line names hits and unclear results; the compound was inactive in the other large screens. Unless noted, the call rests on the fitted dose curve.

CCOc1ccc(/C=N/NC(=O)c2nnn(-c3nonc3N)c2CN(C)C2CCCCC2)cc1	none
Cc1cc(C)n(Cc2ccc(NC(=O)c3nn(C)cc3[N+](=O)[O-])cc2)n1	none
C(#Cc1ccccc1)CN1CCN(c2ccccn2)CC1	Cycloheximide cs 25, SARS PLpro yeast inconclusive
CC(C)N(C(=O)Cn1cc(SCC(=O)NCC2CCCO2)c2ccccc21)C(C)C (stereo not given)	none (no result: NS1 function inh)
N#CC1=C(N)N2C(=C(C#N)C1c1ccccc1)Sc1ccccc12 (stereo not given)	none
CC(=O)/C(C#N)=C1\NC(=O)C(Cc2ccccc2C)S1 (stereo not given)	Cycloheximide cs 16
Cc1c(OCC(=O)Nc2cccnc2)ccc2c3c(c(=O)oc12)CCC3	Cycloheximide cs 20
Cc1cccc(NCc2nc(-c3ccccc3)no2)c1	Cycloheximide cs 35.6
O=C(Nc1ccccc1C(=O)NCc1ccc(Cl)cc1)c1ccco1	none
O=C(NNC(=O)c1cccs1)c1ccc(Cl)cc1	Cycloheximide cs 19
O=C(O)CCCCCNC(=O)OCC1c2ccccc2-c2ccccc21	none
COc1ccccc1N1CCN(C2CCCN(C(=O)c3cc(C4CC4)on3)C2)CC1 (stereo not given)	none
COc1ccc(CNc2ccc(-c3ccc(OC)cc3)nn2)cc1	Cycloheximide cs 19, Shiga toxin inh 40
COc1ccc(Oc2cccc(Cl)c2CNC(=O)CCCC(=O)O)cc1	none
COc1ccc(C(=O)NCc2ccccn2)cc1	none
Cn1c(NCc2ccc(Cl)cc2)nc2ccccc21	Cycloheximide cs 38, Shiga toxin inh 56 (no result: NS1 function inh)
CC(C)c1cc(C(=O)N/N=C/c2ccoc2)cs1	Cycloheximide cs 41.7, Shiga toxin inh 73.7
N/C(=N\OC(=O)/C=C/c1ccc(Br)cc1)c1ccccn1	Cycloheximide cs 81, Shiga toxin inh 68
CCOC(=O)Nc1nn(-c2ccc(C)cc2)c(=O)c(C#N)c1C	none (no result: NS1 function inh)
COc1ccc2c(c1)CCc1c(C(=O)N(C)c3ccccc3)noc1-2	Cycloheximide cs 49, Shiga toxin inh 123 (no result: NS1 function inh)
O=c1[nH]c(NCc2ccco2)nnc1Cc1ccccc1Cl	none (no result: SARS PLpro yeast)
COc1cc(/C=C(\C#N)c2nc(-c3cc4ccccc4oc3=O)cs2)ccc1O	none
O=C(C[C@@H]1NS(=O)(=O)OC2CCCCC21)c1ccccc1 (stereo not given in full)	none
CCOc1cccc(C(=O)N/N=C/c2ccoc2)c1	Cycloheximide cs 23.9, Shiga toxin inh 49.3
Cc1cccc(Nc2nccc(N(C)C)c2C#N)c1	none
Cc1ccc(S(=O)(=O)C2(C(=O)N3CCN(c4cc(C)ccc4C)CC3)CC2)cc1	none (no result: NS1 function inh)
Cn1c(CCN2CCN(c3ccccn3)CC2)nc2cc(NS(=O)(=O)c3ccc(Cl)cc3)ccc21	none
Cc1c(C#N)c(O)n(CCO)c(=O)c1N=Nc1ccc2c(c1)COC2=O	Cycloheximide cs 26.6
Cc1cc(C(=O)Nc2sc(C)c(C)c2C#N)no1	Cycloheximide cs 41.5, Shiga toxin inh 58.6
O=C(O)c1cccc(-c2nc3ccccc3[nH]2)c1	Cycloheximide cs 27, Shiga toxin inh 32
CS(=O)(=O)N1CCN(Cc2ccc(C(F)(F)F)cc2)CC1	none
CCCCC(CCC(=O)Nc1cccc([N+](=O)[O-])c1)C(=O)O (stereo not given)	none
Cc1cc([N+](=O)[O-])nn1CC(=O)N/N=C/c1ccccc1O	Cycloheximide cs 24, Shiga toxin inh 57
CN(C)C(=O)Oc1ccc(Br)cc1C(=O)Nc1ccc(F)c(Cl)c1	none
COc1ccccc1NS(=O)(=O)c1ccc(C)c(NS(=O)(=O)c2cc(C(=O)O)cc(C)c2C)c1	none
O=C(c1ccccc1F)N1CCCc2ccccc21	Cycloheximide cs 29, Shiga toxin inh 55
O=C(Nc1nc(-c2ccccn2)cs1)c1cc2ccccc2o1	Cycloheximide cs 42, Shiga toxin inh 58 (no result: NS1 function inh)
Cn1ncc([N+](=O)[O-])c1C(=O)N/N=C/c1ccc(F)cc1	none
Cc1sc2c(c1C)C(O)=C(C(=O)Nc1ccccc1)S(=O)(=O)N2C	none
COc1ccc2c(c1OC)C(=O)N(c1ccc(O)cc1)C2=O	none
CC(=O)Nc1cccc(CP(=O)(c2ccccc2)c2ccccc2)c1	none
Cc1cc(C(=O)COc2ccc(F)cc2Br)c(C)n1C	Cycloheximide cs 30 (no result: NS1 function inh)
CC(C)c1cc(C(=O)N/N=C/c2cccnc2)cs1	Cycloheximide cs 20.6, Shiga toxin inh 41.0
COc1ccc(NC(=O)CSc2ccccn2)cc1	Cycloheximide cs 49, Shiga toxin inh 62
NNC(=O)CS(=O)(=O)Nc1ncccn1	none (no result: Cycloheximide cs, SARS PLpro yeast, Shiga toxin inh)
Cc1ccc(NC(=O)C2CCN(S(=O)(=O)c3ccc4c(c3)NC(=O)C(C)S4)CC2)c(Cl)c1 (stereo not given)	Cycloheximide cs 16
O=C(Nc1cccc(NC(=O)c2ccccc2Cl)c1)c1cccs1	none
CCn1c(CNC(=O)c2ccc(F)cc2)cc2ccccc21	Cycloheximide cs 30.1
Cc1nc(SCC(=O)c2c(N)n(C3CC3)c(=O)[nH]c2=O)[nH]c(=O)c1CCO	none (no result: Cycloheximide cs, NS1 function inh, Shiga toxin inh)
CCCCOc1ccc(Cc2c(O)nc(SC)[nH]c2=O)cc1	none (no result: Shiga toxin inh)
COc1ccc(NC(=S)Nc2cc(C)ccn2)c(OC)c1	Cycloheximide cs 28, Shiga toxin inh 75
CCc1ccc(NC(=O)CCn2cccc2)cc1	none
COc1ccc(/C=C2\CCCC(C(=O)C(F)(F)F)=C2O)cc1	none
Cc1ccc(NC(=O)c2c(C)nn(-c3ccccc3)c2Cl)c(C)c1	Cycloheximide cs 23, Shiga toxin inh 60
O=C(NCCc1cccs1)c1ccc(Cl)cc1	Cycloheximide cs 20, Shiga toxin inh 35
O=C(Nc1ccnn1C1CCN(C/C=C/c2ccccc2)CC1)c1cccc(F)c1	none
Cn1cc([N+](=O)[O-])c(C(=O)Nc2ccc(C3CCCCC3)cc2)n1	Cycloheximide cs 46, Shiga toxin inh 86
Cc1ccc(C(=O)N2NC(c3ccc(F)cc3)C3C(=O)N(c4ccc(C)c(C)c4)C(=O)C32)cc1 (stereo not given)	none
O=C1c2ccc(Cl)cc2S(=O)(=O)c2cccc(C(=O)N3CCC(Cc4ccccc4)CC3)c21	none (no result: Cycloheximide cs, NS1 function inh, Shiga toxin inh)
Cn1c(=O)c2[nH]c(COCc3nc4c([nH]3)c(=O)n(C)c(=O)n4C)nc2n(C)c1=O	none (no result: Cycloheximide cs, SARS PLpro yeast, Shiga toxin inh)
O=C(N/N=C/c1ccc(Br)cc1)c1ccc(F)cc1	Cycloheximide cs 35, Shiga toxin inh 47
Cc1cc(C)c(C(=O)N2CCCC(N3CCN(c4ccc(F)cc4)CC3)C2)o1 (stereo not given)	none
Cn1nnc2cc(C(=O)N3CCC(c4ccccc4)C3)ccc21 (stereo not given)	Cycloheximide cs 10.1, Shiga toxin inh 27.3
Cc1cc(C(=O)CN2C(=O)c3ccccc3C2=O)c(C)n1C1CC1	Cycloheximide cs 23.2
CC[C@H](C)[C@H](NC(=O)[C@H](Cc1cnc[nH]1)NC(=O)[C@@H](NC(=O)[C@H](CCCNC(=N)N)NC(=O)[C@H](CCCCN)NC(=O)[C@H](CCCNC(=N)N)NC(=O)[C@H](CCCCN)NC(=O)[C@@H](N)CC(N)=O)[C@@H](C)CC)C(=O)NCC(=O)N1CCC[C@H]1C(=O)NCC(=O)N[C@@H](CCCNC(=N)N)C(=O)N[C@@H](C)C(=O)N[C@@H](Cc1ccccc1)C(=O)N[C@@H](Cc1ccc(O)cc1)C(=O)N[C@H](C(=O)N[C@H](C(=O)N[C@@H](CCCCN)C(=O)N[C@@H](CC(N)=O)C(=O)N[C@H](C(=O)N[C@H](C(=O)NCC(=O)N[C@H](C(=O)N[C@H](C(=O)N[C@@H](CS)C(=O)O)[C@@H](C)CC)[C@@H](C)O)[C@@H](C)CC)[C@@H](C)CC)[C@@H](C)O)[C@@H](C)O	none (no result: NS1 function inh, SARS PLpro yeast)
CC1CCc2cc(F)ccc2N1S(=O)(=O)c1ccc(Cl)nc1 (stereo not given)	none
CCc1cccc(NC(=O)Nc2cccs2)c1	Cycloheximide cs 28, Shiga toxin inh active
COC(=O)c1ccc(NC(=S)NN2CCCCC2c2cccnc2)cc1 (stereo not given)	Cycloheximide cs 14
COc1ccc(OCc2cc(C(=O)NC3CCOC(C)(C)C3)no2)c2ccccc12 (stereo not given)	Cycloheximide cs 96, Shiga toxin inh 103
Cc1cccc(OCC(=O)N/N=C/c2ccc(N(C)C)cc2)c1	none
CCOC(=O)Cn1ncc(-c2ccccc2)c1N	Cycloheximide cs 29, Shiga toxin inh 68
